In the supplement of paper PMC11732987, “Enantioselective OTUD7B fragment discovery through chemoproteomics screening and high-throughput optimisation” (Communications Chemistry, 2025):

How the values were obtained:
Assay in all cases: log2 ratio of Biotin-Ahx-Ub-VS probe labelling (fragment/DMSO); higher = less target engagement (more negative = stronger competition), active = hit call of the paper (q ≤ 0.05, log2 ratio ≤ -1)
Details in all cases: compound concentration: 200 uM; treatment time: 3 h
USP19 = biological target: T1, USP19 (UniProt O94966)
T1 sequence (whole entry): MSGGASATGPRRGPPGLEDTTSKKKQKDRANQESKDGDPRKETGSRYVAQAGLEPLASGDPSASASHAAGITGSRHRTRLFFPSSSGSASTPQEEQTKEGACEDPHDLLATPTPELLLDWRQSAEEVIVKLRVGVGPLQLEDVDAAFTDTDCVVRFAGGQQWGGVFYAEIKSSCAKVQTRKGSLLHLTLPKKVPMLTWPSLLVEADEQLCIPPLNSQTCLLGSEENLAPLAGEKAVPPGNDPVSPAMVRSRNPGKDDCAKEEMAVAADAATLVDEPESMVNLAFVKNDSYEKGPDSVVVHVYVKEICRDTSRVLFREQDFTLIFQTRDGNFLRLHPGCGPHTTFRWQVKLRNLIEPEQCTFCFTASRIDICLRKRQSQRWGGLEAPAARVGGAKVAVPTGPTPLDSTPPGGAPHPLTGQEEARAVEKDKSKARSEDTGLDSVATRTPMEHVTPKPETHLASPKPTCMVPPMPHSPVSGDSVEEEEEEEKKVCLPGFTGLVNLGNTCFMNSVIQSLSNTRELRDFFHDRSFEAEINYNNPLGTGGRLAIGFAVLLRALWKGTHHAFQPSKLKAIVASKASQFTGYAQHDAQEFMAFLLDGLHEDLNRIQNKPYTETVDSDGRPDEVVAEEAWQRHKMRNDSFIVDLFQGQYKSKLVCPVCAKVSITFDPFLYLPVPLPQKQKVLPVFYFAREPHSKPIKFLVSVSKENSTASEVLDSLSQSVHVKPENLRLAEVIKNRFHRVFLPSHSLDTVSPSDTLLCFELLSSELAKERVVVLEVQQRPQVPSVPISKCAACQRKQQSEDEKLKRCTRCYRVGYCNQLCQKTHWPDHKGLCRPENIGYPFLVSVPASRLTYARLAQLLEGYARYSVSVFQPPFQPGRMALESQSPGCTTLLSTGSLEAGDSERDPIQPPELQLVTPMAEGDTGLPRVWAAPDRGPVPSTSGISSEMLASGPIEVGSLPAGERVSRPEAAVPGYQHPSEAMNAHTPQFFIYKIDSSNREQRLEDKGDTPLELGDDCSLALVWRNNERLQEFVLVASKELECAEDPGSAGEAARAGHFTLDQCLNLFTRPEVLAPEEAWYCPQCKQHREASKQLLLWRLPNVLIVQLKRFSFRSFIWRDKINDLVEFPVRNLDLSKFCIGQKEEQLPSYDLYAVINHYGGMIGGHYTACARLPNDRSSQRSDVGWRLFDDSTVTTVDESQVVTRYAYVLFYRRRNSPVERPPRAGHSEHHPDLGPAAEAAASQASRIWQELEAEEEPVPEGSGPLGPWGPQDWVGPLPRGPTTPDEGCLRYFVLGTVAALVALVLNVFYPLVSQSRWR
In short: (§1)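 Average log2 ratios of fragment over vehicle were obtained by unpaired t-test from global-median-normalised Spectronaut label-free quantities. Proteins with ≥2 unique peptides were included. HEK293T lysate (495 µg per sample) was treated in triplicate with fragment at 200 µM or vehicle for 3 h, then with Biotin-Ahx-Ub-VS at 0.5 µM final for 1 h, and labelled DUBs were NeutrAvidin-enriched and run by diaPASEF LC-MS/MS.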

USP22 = biological target: T2, USP22 (UniProt Q9UPT9)
T2 sequence (whole entry): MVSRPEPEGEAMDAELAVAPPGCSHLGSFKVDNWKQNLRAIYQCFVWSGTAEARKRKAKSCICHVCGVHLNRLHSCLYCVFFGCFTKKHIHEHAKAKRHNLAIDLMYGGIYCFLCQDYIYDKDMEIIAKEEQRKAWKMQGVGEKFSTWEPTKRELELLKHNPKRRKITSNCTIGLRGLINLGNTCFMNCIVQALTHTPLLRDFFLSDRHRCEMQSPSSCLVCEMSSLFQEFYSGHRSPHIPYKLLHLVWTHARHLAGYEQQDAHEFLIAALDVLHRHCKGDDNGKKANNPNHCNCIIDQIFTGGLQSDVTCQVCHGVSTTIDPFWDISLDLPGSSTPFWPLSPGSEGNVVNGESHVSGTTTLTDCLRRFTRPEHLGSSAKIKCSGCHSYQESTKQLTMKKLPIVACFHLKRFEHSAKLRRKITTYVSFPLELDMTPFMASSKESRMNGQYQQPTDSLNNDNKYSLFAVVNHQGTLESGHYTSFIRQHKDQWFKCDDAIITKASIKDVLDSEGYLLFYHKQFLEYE
In short: as §1

USP24 = USP24 (UniProt Q9UPU5)
USP24, sequence (Q9UPU5 whole entry): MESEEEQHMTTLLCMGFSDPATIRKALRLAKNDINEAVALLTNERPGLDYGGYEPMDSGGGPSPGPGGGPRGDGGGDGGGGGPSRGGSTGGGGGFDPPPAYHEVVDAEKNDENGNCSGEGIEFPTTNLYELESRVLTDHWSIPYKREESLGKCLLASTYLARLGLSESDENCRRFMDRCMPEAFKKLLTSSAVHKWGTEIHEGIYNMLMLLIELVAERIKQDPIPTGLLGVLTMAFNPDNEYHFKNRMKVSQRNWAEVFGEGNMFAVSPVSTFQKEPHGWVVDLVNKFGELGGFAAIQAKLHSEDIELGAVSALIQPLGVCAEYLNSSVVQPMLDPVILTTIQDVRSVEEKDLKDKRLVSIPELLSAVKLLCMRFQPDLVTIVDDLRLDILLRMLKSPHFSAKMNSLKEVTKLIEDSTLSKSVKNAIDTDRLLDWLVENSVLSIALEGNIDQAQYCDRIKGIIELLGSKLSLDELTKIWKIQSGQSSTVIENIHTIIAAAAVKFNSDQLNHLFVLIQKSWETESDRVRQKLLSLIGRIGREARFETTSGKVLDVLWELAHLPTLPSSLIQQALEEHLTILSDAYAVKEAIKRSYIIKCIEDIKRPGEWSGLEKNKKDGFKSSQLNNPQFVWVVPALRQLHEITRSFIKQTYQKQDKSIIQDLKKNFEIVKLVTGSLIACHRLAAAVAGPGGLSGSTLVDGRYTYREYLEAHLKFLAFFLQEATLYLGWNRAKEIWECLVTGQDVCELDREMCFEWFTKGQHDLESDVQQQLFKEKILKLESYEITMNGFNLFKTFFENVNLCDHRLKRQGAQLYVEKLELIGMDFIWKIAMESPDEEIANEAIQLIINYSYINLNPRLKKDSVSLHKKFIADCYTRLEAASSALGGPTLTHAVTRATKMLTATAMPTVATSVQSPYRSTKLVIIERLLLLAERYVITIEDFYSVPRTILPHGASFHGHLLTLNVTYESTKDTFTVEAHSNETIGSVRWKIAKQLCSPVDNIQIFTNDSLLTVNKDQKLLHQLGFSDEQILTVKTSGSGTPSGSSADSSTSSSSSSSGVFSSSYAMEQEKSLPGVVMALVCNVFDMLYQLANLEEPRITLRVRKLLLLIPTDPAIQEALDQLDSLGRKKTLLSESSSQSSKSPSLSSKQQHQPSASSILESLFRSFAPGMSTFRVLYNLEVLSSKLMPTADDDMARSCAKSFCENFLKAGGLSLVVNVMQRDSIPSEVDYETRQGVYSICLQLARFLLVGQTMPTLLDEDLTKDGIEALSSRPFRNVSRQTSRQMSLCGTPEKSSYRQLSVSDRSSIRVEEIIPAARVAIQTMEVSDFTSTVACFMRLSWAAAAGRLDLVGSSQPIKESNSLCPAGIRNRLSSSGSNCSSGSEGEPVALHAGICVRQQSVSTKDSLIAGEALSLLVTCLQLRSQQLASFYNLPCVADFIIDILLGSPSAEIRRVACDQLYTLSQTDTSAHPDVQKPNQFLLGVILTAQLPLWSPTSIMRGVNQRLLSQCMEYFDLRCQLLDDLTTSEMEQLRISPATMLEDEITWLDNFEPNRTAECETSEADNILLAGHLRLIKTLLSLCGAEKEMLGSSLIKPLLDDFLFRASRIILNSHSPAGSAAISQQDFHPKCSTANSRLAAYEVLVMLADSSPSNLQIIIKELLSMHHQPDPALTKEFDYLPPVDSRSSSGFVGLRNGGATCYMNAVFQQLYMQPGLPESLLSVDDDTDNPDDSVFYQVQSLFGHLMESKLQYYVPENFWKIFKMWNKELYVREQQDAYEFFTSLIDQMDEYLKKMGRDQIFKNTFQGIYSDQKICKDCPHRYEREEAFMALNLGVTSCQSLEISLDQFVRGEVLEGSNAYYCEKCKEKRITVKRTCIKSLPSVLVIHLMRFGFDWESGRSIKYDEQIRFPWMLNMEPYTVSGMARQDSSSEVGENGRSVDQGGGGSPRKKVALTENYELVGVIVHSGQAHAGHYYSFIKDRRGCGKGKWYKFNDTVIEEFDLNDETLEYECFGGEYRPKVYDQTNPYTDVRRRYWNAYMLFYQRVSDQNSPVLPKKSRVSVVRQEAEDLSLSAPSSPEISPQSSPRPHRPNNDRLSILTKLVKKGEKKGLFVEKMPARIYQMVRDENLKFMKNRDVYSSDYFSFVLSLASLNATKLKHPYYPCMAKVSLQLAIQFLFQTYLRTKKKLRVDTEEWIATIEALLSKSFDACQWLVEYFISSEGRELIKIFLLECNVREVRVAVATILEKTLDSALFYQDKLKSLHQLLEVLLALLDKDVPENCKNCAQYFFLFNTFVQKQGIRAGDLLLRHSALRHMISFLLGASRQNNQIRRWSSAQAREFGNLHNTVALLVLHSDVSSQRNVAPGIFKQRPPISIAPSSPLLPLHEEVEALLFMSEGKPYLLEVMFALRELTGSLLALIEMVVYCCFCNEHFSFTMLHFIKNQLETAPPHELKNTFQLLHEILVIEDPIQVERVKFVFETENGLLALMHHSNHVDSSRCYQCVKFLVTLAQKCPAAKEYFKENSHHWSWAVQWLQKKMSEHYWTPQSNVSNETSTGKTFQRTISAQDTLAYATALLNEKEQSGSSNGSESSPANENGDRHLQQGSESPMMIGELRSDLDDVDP
In short: as §1

USP25 = biological target: T3, USP25 (UniProt Q9UHP3)
T3 sequence (whole entry): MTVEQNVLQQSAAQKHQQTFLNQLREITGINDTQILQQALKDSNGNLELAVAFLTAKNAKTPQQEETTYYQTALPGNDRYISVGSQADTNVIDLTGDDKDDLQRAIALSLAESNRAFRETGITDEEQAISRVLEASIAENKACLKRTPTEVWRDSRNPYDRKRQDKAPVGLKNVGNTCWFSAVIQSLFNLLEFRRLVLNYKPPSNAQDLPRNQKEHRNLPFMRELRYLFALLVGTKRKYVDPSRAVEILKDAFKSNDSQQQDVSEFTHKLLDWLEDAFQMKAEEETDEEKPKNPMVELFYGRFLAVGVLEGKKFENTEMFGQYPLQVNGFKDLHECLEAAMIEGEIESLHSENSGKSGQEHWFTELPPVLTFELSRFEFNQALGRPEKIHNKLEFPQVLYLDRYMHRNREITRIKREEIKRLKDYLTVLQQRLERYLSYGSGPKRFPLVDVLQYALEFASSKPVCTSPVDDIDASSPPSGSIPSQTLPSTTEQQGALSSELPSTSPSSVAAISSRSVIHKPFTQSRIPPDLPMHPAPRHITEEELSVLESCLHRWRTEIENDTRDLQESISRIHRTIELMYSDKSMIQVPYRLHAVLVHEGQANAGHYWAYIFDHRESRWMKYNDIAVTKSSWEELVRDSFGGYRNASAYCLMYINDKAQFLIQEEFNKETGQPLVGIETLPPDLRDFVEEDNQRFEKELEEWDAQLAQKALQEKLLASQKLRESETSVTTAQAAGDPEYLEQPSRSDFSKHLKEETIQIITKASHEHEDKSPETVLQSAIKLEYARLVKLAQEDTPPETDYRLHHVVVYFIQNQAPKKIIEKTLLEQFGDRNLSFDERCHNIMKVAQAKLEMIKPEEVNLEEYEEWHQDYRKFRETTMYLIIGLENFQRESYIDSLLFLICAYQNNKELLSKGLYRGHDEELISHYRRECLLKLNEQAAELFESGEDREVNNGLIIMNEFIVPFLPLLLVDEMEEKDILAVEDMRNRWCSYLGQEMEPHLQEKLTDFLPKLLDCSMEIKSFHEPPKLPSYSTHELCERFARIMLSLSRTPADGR
In short: as §1

USP28 = biological target: T4, USP28 (UniProt Q96RU2)
T4 sequence (whole entry): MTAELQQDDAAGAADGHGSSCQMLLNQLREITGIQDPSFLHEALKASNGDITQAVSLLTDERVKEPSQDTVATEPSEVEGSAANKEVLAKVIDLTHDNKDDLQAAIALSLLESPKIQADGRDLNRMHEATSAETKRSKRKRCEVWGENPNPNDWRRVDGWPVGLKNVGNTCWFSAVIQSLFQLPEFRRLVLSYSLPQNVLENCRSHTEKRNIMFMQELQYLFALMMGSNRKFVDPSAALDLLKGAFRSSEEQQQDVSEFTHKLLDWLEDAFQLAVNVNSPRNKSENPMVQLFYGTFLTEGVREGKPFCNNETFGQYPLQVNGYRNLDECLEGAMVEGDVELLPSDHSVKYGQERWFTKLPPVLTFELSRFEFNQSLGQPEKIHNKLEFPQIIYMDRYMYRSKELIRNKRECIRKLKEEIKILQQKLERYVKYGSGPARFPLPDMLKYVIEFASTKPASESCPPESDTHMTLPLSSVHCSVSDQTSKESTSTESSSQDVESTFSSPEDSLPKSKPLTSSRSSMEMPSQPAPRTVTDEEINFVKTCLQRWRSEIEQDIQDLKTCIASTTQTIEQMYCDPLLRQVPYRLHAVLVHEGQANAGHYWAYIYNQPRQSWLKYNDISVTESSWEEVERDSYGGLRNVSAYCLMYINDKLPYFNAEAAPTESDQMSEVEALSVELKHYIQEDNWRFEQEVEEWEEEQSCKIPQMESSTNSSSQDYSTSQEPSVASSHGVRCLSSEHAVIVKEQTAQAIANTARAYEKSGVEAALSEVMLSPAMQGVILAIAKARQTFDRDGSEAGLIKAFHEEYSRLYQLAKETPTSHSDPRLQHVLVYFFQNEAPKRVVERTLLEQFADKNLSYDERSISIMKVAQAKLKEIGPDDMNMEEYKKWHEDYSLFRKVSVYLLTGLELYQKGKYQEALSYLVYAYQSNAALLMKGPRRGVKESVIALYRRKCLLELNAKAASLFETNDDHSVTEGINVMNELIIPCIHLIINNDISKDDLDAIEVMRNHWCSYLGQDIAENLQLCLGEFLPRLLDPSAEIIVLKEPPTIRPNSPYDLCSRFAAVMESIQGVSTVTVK
In short: as §1

Measured: log2 ratio of Biotin-Ahx-Ub-VS probe labelling

Cl.O=C(CCl)N[C@H]1C[C@@H](n2cccn2)C1
inactive: USP19 -0.157 | USP22 0.044 | USP24 -0.464 | USP25 -0.201 | USP28 -0.188
